Here are results for 33 compounds from the supplement of paper PMC7556523.

Values without a mark were called inactive.

Assay [1] concerns Sporothrix brasiliensis CBS 133006. In words: growth inhibition relative to untreated control; higher = more growth inhibition (more antifungal activity), active = 80 or more; extreme values may be limits of the assay. The note with it: 1 µM; 48 h. The gist of the method: (§1)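 The reported figure is percent growth inhibition relative to untreated cells, from quadruplicate runs. Yeast-form cells of the reference isolates at 1 x 10^5 CFU/ml were exposed to library compounds at a final 1 μM for 48 h at 35°C in 5% CO2, and growth was assessed by microscopy and spectrophotometric readings.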

The subject of assay [2] is Sporothrix schenckii ATCC 32286. The assay is described as above. As to conditions: 1 µM; 48 h. The gist of the method: as §1

`CC1=NN(c2nc3ccccc3s2)C(=O)C1Cc1cccc2ccccc12` (stereo unspecified): the growth inhibition was 17.2% in assay [1] and 14.8% in assay [2].

In the case of `CC(C)n1ncc2c(C(=O)NCC(c3cccs3)N3CCOCC3)cc(-c3ccccc3)nc21` (stereo unspecified), the growth inhibition in assay [1] was 2%; in assay [2] it was 12.8%.

Regarding `C[C@H]1COc2c(N3CCN(C)CC3)c(F)cc3c(=O)c(C(=O)O)cn1c23`, the growth inhibition in assay [1] and in assay [2] was 0% in each case.

On to `Cc1c[nH]c(CCNC(=O)c2cc(-c3ccc(Cl)cc3)cs2)n1`, for which the results for the growth inhibition in assay [1] and in assay [2] were 4% and 0%, respectively.

As to `COc1cc(OC)cc(C(=O)NCC2Cc3cc(Cl)cc(-c4ccncc4)c3O2)c1` (stereo unspecified), the growth inhibition in assay [1] is 17.5%; in assay [2], 2%.

On to `O=C(NC1CCN(c2ccnc3ccccc23)C1)c1cccc(C(F)(F)F)c1` (stereo unspecified), for which the growth inhibition is 0% in assay [1] and 1.5% in assay [2].

Regarding `c1ccc(Oc2ccc(-c3cc(CN4CCOCC4)[nH]n3)cc2)cc1`, the growth inhibition is 2.25% in assay [1] and 5.75% in assay [2].

Consider `CC(C)(C)c1cc(C(=O)Nc2cccnc2)cc(C(=O)Nc2cccnc2)c1`, for which the growth inhibition was 6% in assay [1] and 4% in assay [2].

As for `CC(=O)Nc1ccc(NC(=O)c2cc(-c3cc(Cl)ccc3O)n[nH]2)cc1`, the growth inhibition in assay [1] is 9.5%; in assay [2], 0%.

Take `OCc1ccc(-c2cncc(Nc3cccc(Cl)c3)c2)cc1`: the growth inhibition was 25.5% in assay [1] and 6.75% in assay [2].

As for `CCCNC(=O)N1CCC2(CC1)CC(=O)c1cc(C)ccc1O2`, the growth inhibition in assay [1] and in assay [2] was 2.25% throughout.

`FC(F)(F)c1ccc(N(c2cccnc2)C2CCN(c3ccc(C(F)(F)F)cn3)CC2)cc1`: the growth inhibition in assay [1] and in assay [2] was 0% throughout.

For `Cc1ccc2oc(-c3cc(NC(=O)Cc4ccccc4)ccc3Cl)nc2c1`, the growth inhibition in assay [1] is 14.5%; in assay [2] it was 11.2%.

In the case of `CC(C)c1ncc(-c2ccncc2)c([C@H]2CC[C@H](CNC(=O)c3cccnc3)CC2)n1`, the growth inhibition is 4.5% in assay [1] and 8.25% in assay [2].

In the case of `O=C(Nc1cccc(-c2ccc(NCCCN3CCCC3)nc2)c1)c1ccccc1`, the growth inhibition was 14.8% in assay [1] and 6% in assay [2].

Regarding `CN(C(=O)c1cc2c(-c3cncnc3)cccc2[nH]1)c1ccccc1`, the growth inhibition in assay [1] was 8.25%; in assay [2], 3.25%.

`NS(=O)(=O)c1cncc(-c2ccc3nccc(-c4cn[nH]c4)c3n2)c1`: the growth inhibition is 5.5% in assay [1] and 2% in assay [2].

On to `CCc1ccccc1-n1c(C)cn2c3c(=O)n(C(C(=O)OC)C(C)C)c(=O)n(C)c3nc12` (stereo unspecified), for which the growth inhibition was 15.8% in assay [1] and 0% in assay [2].

Turning to `Clc1ccc(CCNc2cc(-c3ccccc3)nc3ncnn23)cc1`, the values for the growth inhibition in assay [1] and in assay [2] were 9.75% and 18.2%, respectively.

As for `Cc1nn2c(=O)c3c([nH]c2c1-c1ccc(Cl)cc1)CCCC3`, the growth inhibition in assay [1] was 12.8%; in assay [2], 15.8%.

For the compound `O=C(c1[nH]nc2c1CCCC2)N1CCN(Cc2ccc3c(c2)OCO3)CC1`, the growth inhibition in assay [1] was 9.75%; in assay [2], 16.2%.

Turning to `Nc1ccc(C(=O)Nc2ccc(-c3nc4ccccc4o3)cc2)cc1`, the growth inhibition in assay [1] is 5.5%; in assay [2], 0%.

As to `Cc1nc(-c2ccccn2)nc(NCCc2ccc(S(C)(=O)=O)cc2)c1Cl`, the growth inhibition is 13% in assay [1] and 0% in assay [2].

Regarding `CCCn1c(NC(=O)c2ccc3ccccc3n2)nc2ccccc21`, the growth inhibition in assay [1] was 3.5%; in assay [2], 0%.

Consider `CC(C)(C)n1nc(Cc2cccc3ccccc23)c2c(N)ncnc21`, for which the growth inhibition in assay [1] was 11%; in assay [2], 0%.

Regarding `Cc1cc(C(=O)Nc2ccc(-c3ccccc3)cc2)no1`, the growth inhibition is 1.75% in assay [1] and 17% in assay [2].

With `O=C(Nc1ccnc(-c2cccnc2)n1)c1cc(C(F)(F)F)cc(C(F)(F)F)c1`, the growth inhibition in assay [1] is 2.5%; in assay [2] it was 0%.

On to `c1ccc(-c2nc(NC3CCCCC3)cc(C3CC3)n2)nc1`, for which the growth inhibition in assay [1] is 16.8%; in assay [2], 38.2%.

In the case of `N=C(N)c1ccc(-c2cc(-c3ccccc3)on2)cc1`, the growth inhibition in assay [1] was 7%; in assay [2], 10.5%.

Regarding `COc1cc(NC(=O)Cc2nn(C)c(=O)c3ccccc23)ccc1Cl`, the values for the growth inhibition in assay [1] and in assay [2] were 4.5% and 0%, respectively.

Consider `Cc1ccc(C(=O)Nc2ccc(S(=O)(=O)O)c3cc(S(=O)(=O)O)cc(S(=O)(=O)O)c23)cc1NC(=O)c1cccc(NC(=O)Nc2cccc(C(=O)Nc3cc(C(=O)Nc4ccc(S(=O)(=O)O)c5cc(S(=O)(=O)O)cc(S(=O)(=O)O)c45)ccc3C)c2)c1`, for which the growth inhibition in assay [1] is 28%; in assay [2] it was 19%.

In the case of `COc1ccc(-c2onc(C(F)(F)F)c2-c2ccc(Cl)cc2)c(O)c1`, the growth inhibition in assay [1] is 11.8%; in assay [2], 6%.

In the case of `CS(=O)(=O)N1CCC(Cn2nc(Cc3cccc4ccccc34)c3c(N)ncnc32)CC1`, the growth inhibition is 11.2% in assay [1] and 22% in assay [2].
